The list is not random: actives were taken first. Their share in the collection is about 6.1%.
HepG2 tox-1 – qHTS for Inhibitors of TGF-b: Cytotox Counterscreen. HepG2 CAGA-GFP viability, ATP luminescence, 18 h. Potency, µM (top dose mostly 46.1 µM), for the others: at the highest dose activity change, negative = cytotoxicity, most hits filed as cytotoxic. 410,000 tested, 0.76% active. AID 588856, 2011
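CellTiter-Glo luminescence gave cytotoxicity after 18 hours at 37 degrees C. The cells were HepG2 CAGA-GFP in 1% FBS DMEM, stimulated with 500 pg/mL TGF-beta after compound addition. %Activity was normalised to no-cell wells (complete cell-killing) and DMSO (no toxicity), and curves were fitted and classified.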
TGFb SMAD3 inh – qHTS for Inhibitors of TGF-b; 410,000 tested, 1.2% active; AID 588855, 2011; Potency, µM (series often up to 46.1 µM), without a hit: top-dose activity, negative = inhibition, actives largely listed as inhibitors; HepG2 CAGA-GFP TGF-b/SMAD3 reporter, GFP fluorescence, 18 h; TGF-beta stimulated, 500 pg/mL final; note: % is set by controls: 0 for no effect and ±100 for the full control effect; nearly all actives have a fitted effect of over 65% in size
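Read-out: total well GFP (ex488/em500-530) summed from mean per-cell fluorescence. Cells: HEPG2 CAGA-GFP, 1% FBS DMEM, 18 h at 37 degrees C with 500 pg/mL final TGF-beta. Unstimulated wells served as the full-inhibition control; stimulated DMSO wells = 0%.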
VP16 counter – VP16 counterscreen qHTS for inhibitors of ROR gamma transcriptional activity; Drosophila S2 Gal4-VP16 UAS-luciferase, luminescence, 20 h; Potency, µM (series often up to 53.6 µM), without a hit: top-dose activity, negative = inhibition, usual class: inhibitors; 310,000 tested, 3.5% active;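 note: Gal4-VP16 expression switched on by copper sulfate through the metallothionein promoter; % is set by controls: 0 for no effect and ±100 for the full control effect; nearly all actives have a fitted effect of over 50% in size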
RORgamma inh – qHTS for inhibitors of ROR gamma transcriptional activity. Nuclear receptor ROR-gamma (Mus musculus), P51450. Drosophila S2 Gal4-RORgamma UAS-luciferase reporter, 20 h. Potency, µM (highest dose often 53.6 µM), for the others: at the highest dose activity change, negative = inhibition, most hits filed as inhibitors. 310,000 tested, 5.4% active. AID 2551, 2010; note: % is set by controls: 0 for no effect and ±100 for the full control effect; nearly all actives have a fitted effect of over 60% in size
Target sequence (P51450 whole entry, looked up, the tested form may be a part): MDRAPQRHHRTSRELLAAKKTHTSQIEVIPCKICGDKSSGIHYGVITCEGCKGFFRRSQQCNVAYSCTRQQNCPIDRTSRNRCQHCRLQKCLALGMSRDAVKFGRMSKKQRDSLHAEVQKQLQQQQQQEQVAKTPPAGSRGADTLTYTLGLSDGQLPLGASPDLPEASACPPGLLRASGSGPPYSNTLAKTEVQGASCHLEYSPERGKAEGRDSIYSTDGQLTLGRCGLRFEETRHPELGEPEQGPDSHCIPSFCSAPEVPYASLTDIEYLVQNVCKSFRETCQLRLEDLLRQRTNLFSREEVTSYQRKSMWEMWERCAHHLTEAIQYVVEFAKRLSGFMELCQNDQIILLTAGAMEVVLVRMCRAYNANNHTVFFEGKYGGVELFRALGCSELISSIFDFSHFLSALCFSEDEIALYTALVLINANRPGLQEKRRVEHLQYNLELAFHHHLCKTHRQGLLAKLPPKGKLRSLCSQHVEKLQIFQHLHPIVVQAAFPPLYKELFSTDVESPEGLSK
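Luciferase reporter read in Schneider cells carrying Gal4-RORγ (mouse) and UAS-Photinus luciferase; cells given compound 1 h before 700 uM copper sulfate induction, then incubated 20 h at ambient temperature.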
ATXN viability – Viability Counterscreen for Primary qHTS for Inhibitors of ATXN expression | 400,000 tested, 0.49% active | Potency, µM (doses to about 56.7 µM), most hits filed as cytotoxic | S2 cells (HEK-293 line with an ATXN2-luciferase reporter) viability, CellTiter-Fluor protease fluorescence, 24 h; note: nearly all actives have a fitted effect of over 40% in size
ATXN2 expr inh – Primary qHTS for Inhibitors of ATXN expression; HEK-293 ATXN2-luciferase reporter, luminescence, 24 h; Potency, µM (highest dose often 57 µM), for inactives: at the highest dose activity change, negative = inhibition, most hits filed as inhibitors; 360,000 tested, 0.72% active; AID 1745845, 2022; note: % is set by controls: 0 for no effect and ±100 for the full control effect; nearly all actives have a fitted effect of over 55% in size
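ATXN2-luciferase reporter cells (luciferase flanked by upstream and downstream ATXN2 gene portions) were treated 24 h at 37 °C with compounds at up to 57 uM. SteadyGlo luminescence gave expression; GF-AFC fluorescence gave viability.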
TGFb CAGA inh – qHTS for Inhibitors of TGF-b: Confirmation of Cherry Picks | shares compounds with TGFb SMAD3 inh | HepG2 CAGA-GFP TGF-b reporter, GFP fluorescence, 18 h; cells stimulated with TGF-beta, 500 pg/mL | Potency, µM (doses to about 46.1 µM), for the others: at the top dose activity, negative = inhibition, hits mostly inhibitors | 1,600 tested, 63% active | AID 720534, 2013; note: % is set by controls: 0 for no effect and ±100 for the full control effect; nearly all actives have a fitted effect of over 65% in size
HepG2 tox-2 – qHTS for Inhibitors of TGF-b: Cytotox Counterscreen for Cherry Picks | shares compounds with TGFb SMAD3 inh | HepG2 CAGA-GFP viability, ATP luminescence, 18 h; cells stimulated with TGF-beta, 500 pg/mL | Potency, µM (highest dose often 46.1 µM), for inactives: at the highest dose activity, negative = cytotoxicity, actives largely listed as inhibitors | 1,600 tested, 27% active | AID 720535, 2013; note: % is set by controls: 0 for no effect and ±100 for the full control effect; nearly all actives have a fitted effect of over 70% in size
TGFb CCL64 inh – qHTS for Inhibitors of TGF-b: CCL64 Cells Orthogonal Assay for Cherry Picks; shares compounds with TGFb SMAD3 inh; CCL64 CAGA-GFP reporter, TGF-b stimulated, GFP fluorescence, 18 h; Potency, µM (titrated, usually from 46.1 µM), inactives show top-dose activity, negative = inhibition, hits mostly inhibitors; 1,600 tested, 41% active; note: nearly all actives have a fitted effect of over 65% in size
TGFb COP inh – qHTS for Inhibitors of TGF-b: Hit Validation in HepG2 Cells using COP promoter; Potency, µM (series often up to 46.1 µM), inactives show at the top dose activity, negative = inhibition, actives largely listed as inhibitors; shares compounds with TGFb SMAD3 inh; HepG2 COP-GFP TGF-b reporter, GFP fluorescence, 18 h; cells stimulated by added recombinant TGF-beta; 1,600 tested, 3% active; note: nearly all actives have a fitted effect of over 70% in size
The depositor's hits bear a star; i = inactive; ? = inconclusive; · = no result shown; [ ] = dose if it differs, or a comment. Calls come from the whole dose curve; as a rule, active = well fitted curve in the direction sought with a large enough effect; inconclusive = small, poorly fitted or top-dose-only effect, or another doubt; inactive = no such curve, though single readings can be large; an effect the other way counts as inactive or inconclusive. Potency is the fitted concentration of half-maximal effect.

SMILES | HepG2 tox-1 | TGFb SMAD3 inh | VP16 counter | RORgamma inh | ATXN viability | ATXN2 expr inh | TGFb CAGA inh | HepG2 tox-2 | TGFb CCL64 inh | TGFb COP inh
CC(C)(C)OC(=O)[C@H](Cc1ccccc1)NC(=O)c1[nH]cnc1C(=O)Nc1cccc(Cl)c1 | -55% | 10µM* | 4µM* | 4.5µM* | 32µM* | ? | 21µM* | 18µM* | ? | 30%
Cc1ccc(/C=N/NC(=O)c2cc(-c3ccncc3)nc3ccccc23)o1 | 3% | ? | · | · | i | -11% | · | · | · | ·
Nc1ncc(Br)cc1S(=O)(=O)Nc1cc(C(F)(F)F)cc(C(F)(F)F)c1 | -51% | 5.6µM* | 22µM* | -81% | ? | 0% | 6.5µM* | 12µM* | ? | 35%
O=C(NNC(=S)Nc1cccc2ccccc12)c1cccc(Br)c1 | -39% | -27% | ? | -34% | ? | ? | · | · | · | ·
c1ccc(-c2nc3nonc3nc2-c2ccccc2)cc1 | 10µM* | 8.9µM* | ? | 11µM* | ? | ? | 15µM* | ? | ? | ?
Cc1csc(NC(=O)c2ccc(C(=O)Nc3nc(C)cs3)cc2)n1 | · | · | 3% | 1% | · | · | · | · | · | ·
O=CC(=O)c1ccc(Cl)cc1 | -29% | -28% | · | · | · | · | · | · | · | ·
O=C1/C(=C/c2cccnc2)SC(=S)N1N1CCOCC1 | 137% | 34% | -14% | -43% | i | -17% | · | · | · | ·
O=C(Nc1ccc2nc3n(c(=O)c2c1)CCCCC3)c1c(F)ccc([N+](=O)[O-])c1F | 11µM* | 5µM* | 7.9µM* | -94% | · | 7.1µM* | 2.6µM* | 2.6µM* | 4.1µM* | 8.2µM*
Cc1ccc(CNS(=O)(=O)c2cc(C(=O)Nc3cccc(C(F)(F)F)c3)ccc2F)cc1 | -75% | ? | · | · | · | · | · | · | · | ·
COc1cc(=O)n2c(c1C(=O)NC(C)c1ccco1)CCN(Cc1cc3ccccc3o1)CC2 (stereo not given) | · | · | · | · | i | · | · | · | · | ·
COc1ccc(Cn2c(SCC(=O)N3CCN(c4ccc(F)cc4)CC3)nc3ccccc32)cc1 | -2% | -16% | · | · | i | -2% | · | · | · | ·
COc1ccccc1NC(=O)/C=C\c1ccco1 | -8% | -5% | ? | 23% | i | 75% | · | · | · | ·

Source: PubChem
